Assay results: publication PMC7862700, “An all-to-all approach to the identification of sequence-specific readers for epigenetic DNA modifications on cytosine”

Experiments:
Test in all cases: DAPPL (digital affinity profiling via proximity ligation, sequencing); 10 mM Tris-HCl pH 7.5, 50 mM NaCl, 1 mM DTT, 4% glycerol, room temperature, 30 min; GST-TFs on glutathione beads, 16-mer random dsDNA library, 0.1% formaldehyde crosslink after washing; high values mean tight binding
Details in all cases: protein: recombinant; tags: N-terminal GST; dsDNA, one strand shown
[1] = biological target: T1, FLI1 (Homo sapiens, UniProt Q01543 1-452)
T1 sequence: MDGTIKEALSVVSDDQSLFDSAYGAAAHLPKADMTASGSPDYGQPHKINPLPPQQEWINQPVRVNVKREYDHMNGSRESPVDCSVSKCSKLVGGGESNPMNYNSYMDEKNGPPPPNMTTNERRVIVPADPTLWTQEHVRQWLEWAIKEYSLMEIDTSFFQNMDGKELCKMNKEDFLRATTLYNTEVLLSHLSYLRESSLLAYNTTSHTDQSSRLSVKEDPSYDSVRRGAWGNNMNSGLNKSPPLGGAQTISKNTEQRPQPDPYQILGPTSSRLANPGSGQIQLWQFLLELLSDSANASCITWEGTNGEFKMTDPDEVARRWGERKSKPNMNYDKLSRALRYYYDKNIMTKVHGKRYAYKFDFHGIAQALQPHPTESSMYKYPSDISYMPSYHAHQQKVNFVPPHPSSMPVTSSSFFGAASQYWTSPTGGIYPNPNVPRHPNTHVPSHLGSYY
How it was run: (§1)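 Pools were built from human transcription factors expressed in yeast as GST fusions, captured on glutathione beads and DNA-barcoded, along with a tag-only sample. Incubation with 200 nmole of a 16-mer random double-stranded DNA library lasted 30 min at room temperature in Tris/NaCl/DTT/glycerol buffer, and was followed by washing, 0.1% formaldehyde crosslinking, proximity ligation, PCR amplification and Illumina NextSeq500 sequencing. Binding signal is the quotient of each hexamer's read frequency for a factor and its frequency for the tag-only sample.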

[2] = biological target: T2, ELK1 (Homo sapiens, UniProt P19419 1-428)
T2 sequence: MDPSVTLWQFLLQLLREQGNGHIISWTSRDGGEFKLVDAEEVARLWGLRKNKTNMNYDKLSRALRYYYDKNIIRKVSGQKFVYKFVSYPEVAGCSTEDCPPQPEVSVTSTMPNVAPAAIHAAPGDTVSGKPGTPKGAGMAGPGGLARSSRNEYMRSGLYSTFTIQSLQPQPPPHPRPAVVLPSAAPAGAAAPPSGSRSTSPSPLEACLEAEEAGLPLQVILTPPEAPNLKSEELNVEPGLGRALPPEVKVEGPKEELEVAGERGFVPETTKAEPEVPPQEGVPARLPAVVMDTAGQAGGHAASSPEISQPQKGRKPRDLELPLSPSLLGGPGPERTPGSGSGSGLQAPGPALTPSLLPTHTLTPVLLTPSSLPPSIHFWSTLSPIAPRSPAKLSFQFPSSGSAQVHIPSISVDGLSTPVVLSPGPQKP
How it was run: as §1

[3] = biological target: T3, GABPA (Homo sapiens, UniProt Q06546 1-454)
T3 sequence: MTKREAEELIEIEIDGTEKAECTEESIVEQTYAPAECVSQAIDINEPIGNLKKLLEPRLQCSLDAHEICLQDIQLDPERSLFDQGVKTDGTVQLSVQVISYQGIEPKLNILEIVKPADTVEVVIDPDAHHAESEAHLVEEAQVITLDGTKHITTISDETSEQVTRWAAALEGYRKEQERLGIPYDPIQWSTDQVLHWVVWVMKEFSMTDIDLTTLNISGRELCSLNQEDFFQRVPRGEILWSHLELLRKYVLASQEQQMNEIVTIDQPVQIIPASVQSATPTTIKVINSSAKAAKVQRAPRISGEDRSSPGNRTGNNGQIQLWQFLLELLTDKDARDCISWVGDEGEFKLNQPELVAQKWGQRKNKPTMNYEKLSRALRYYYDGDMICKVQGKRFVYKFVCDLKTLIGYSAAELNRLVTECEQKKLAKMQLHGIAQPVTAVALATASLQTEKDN
How it was run: as §1

[4] = biological target: T4, ERG (Homo sapiens, UniProt P11308 1-479)
T4 sequence: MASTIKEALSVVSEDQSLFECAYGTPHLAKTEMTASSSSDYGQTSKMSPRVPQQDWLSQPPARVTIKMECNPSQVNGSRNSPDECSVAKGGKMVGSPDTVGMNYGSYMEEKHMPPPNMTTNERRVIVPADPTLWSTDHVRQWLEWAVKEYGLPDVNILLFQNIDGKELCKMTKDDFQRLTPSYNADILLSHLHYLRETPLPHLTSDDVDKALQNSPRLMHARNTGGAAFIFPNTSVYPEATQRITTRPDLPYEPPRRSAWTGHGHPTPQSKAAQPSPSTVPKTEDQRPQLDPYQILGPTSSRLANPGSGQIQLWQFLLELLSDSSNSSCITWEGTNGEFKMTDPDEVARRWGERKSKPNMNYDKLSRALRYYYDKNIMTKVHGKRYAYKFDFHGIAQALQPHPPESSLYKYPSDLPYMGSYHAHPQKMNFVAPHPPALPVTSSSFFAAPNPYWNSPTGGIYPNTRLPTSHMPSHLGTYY
How it was run: as §1

[5] = biological target: ELF1 (Homo sapiens, UniProt P32519 1-619)
ELF1, sequence (P32519 whole entry): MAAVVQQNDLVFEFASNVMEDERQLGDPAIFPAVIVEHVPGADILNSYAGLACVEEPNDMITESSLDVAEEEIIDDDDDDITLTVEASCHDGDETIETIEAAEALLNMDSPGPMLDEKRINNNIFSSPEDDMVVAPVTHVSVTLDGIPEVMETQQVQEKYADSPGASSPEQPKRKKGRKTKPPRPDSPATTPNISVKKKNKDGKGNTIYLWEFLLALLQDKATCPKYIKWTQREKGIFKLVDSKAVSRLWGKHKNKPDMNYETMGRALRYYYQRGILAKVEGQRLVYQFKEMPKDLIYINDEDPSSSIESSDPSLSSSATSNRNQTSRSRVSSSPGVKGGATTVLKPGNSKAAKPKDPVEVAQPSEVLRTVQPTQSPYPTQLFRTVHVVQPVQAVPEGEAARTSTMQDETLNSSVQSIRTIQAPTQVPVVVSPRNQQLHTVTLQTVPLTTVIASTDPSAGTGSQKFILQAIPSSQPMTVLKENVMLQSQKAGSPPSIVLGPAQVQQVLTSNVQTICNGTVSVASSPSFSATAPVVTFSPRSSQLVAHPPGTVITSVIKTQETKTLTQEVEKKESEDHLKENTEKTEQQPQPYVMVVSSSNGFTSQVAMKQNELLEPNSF
How it was run: as §1

[6] = biological target: T5, EHF (Homo sapiens, UniProt Q9NZC4 1-300)
T5 sequence: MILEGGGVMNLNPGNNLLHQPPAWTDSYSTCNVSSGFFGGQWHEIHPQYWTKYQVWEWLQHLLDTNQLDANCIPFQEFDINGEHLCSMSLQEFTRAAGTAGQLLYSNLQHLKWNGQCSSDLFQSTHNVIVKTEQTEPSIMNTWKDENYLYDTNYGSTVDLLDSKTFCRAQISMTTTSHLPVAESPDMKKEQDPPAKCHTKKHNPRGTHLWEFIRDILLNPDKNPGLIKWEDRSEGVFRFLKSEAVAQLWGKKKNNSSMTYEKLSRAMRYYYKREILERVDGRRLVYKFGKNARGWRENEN
How it was run: as §1

[7] = biological target: SPI1 (Homo sapiens, UniProt P17947 1-270)
How it was run: as §1

[8] = biological target: SPIB (Homo sapiens, UniProt Q01892 1-262)
SPIB, sequence (Q01892 whole entry): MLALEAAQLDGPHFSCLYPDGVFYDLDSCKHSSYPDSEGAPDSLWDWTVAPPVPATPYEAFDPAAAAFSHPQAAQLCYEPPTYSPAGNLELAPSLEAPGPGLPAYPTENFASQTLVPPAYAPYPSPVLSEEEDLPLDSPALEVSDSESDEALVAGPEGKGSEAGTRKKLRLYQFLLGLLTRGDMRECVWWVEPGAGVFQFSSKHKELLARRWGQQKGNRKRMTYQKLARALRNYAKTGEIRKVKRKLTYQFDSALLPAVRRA
How it was run: as §1

[9] = biological target: SPI1 (Homo sapiens, UniProt P17947 1-270); remark: listed apart in the source
How it was run: as §1

[10] = biological target: T6, ELK3 (Homo sapiens, UniProt P41970 1-407)
T6 sequence: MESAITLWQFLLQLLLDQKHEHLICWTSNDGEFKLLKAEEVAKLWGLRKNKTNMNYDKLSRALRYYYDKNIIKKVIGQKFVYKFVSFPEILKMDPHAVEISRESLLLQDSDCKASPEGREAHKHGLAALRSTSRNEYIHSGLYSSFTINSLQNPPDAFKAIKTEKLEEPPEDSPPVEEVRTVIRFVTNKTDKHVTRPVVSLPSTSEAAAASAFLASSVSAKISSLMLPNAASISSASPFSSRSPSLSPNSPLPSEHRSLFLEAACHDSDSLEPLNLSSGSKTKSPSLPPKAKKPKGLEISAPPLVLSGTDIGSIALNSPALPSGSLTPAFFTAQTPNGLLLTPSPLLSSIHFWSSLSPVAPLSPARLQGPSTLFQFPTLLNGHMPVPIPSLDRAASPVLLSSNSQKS
How it was run: as §1

Sequence | binding signal [1] | binding signal [2] | binding signal [3] | binding signal [4] | binding signal [5] | binding signal [6] | binding signal [7] | binding signal [8] | binding signal [9] | binding signal [10]
AACGCC | 1.07 fold enrichment (6-mer frequency, TF over GST control) | 1.1 fold enrichment (6-mer frequency, TF over GST control) | 1.08 fold enrichment (6-mer frequency, TF over GST control) | 1.06 fold enrichment (6-mer frequency, TF over GST control) | 1.09 fold enrichment (6-mer frequency, TF over GST control) | 1.15 fold enrichment (6-mer frequency, TF over GST control) | 1.06 fold enrichment (6-mer frequency, TF over GST control) | 1.11 fold enrichment (6-mer frequency, TF over GST control) |  | 
GCTGAA | 1.14 fold enrichment (6-mer frequency, TF over GST control) | 1.09 fold enrichment (6-mer frequency, TF over GST control) | 1.14 fold enrichment (6-mer frequency, TF over GST control) | 1.03 fold enrichment (6-mer frequency, TF over GST control) | 1.16 fold enrichment (6-mer frequency, TF over GST control) | 1.1 fold enrichment (6-mer frequency, TF over GST control) | 1.06 fold enrichment (6-mer frequency, TF over GST control) | 1.11 fold enrichment (6-mer frequency, TF over GST control) |  | 
AATCAT | 1.13 fold enrichment (6-mer frequency, TF over GST control) | 1.12 fold enrichment (6-mer frequency, TF over GST control) | 1.19 fold enrichment (6-mer frequency, TF over GST control) | 1.12 fold enrichment (6-mer frequency, TF over GST control) | 1.16 fold enrichment (6-mer frequency, TF over GST control) | 1.17 fold enrichment (6-mer frequency, TF over GST control) | 1.07 fold enrichment (6-mer frequency, TF over GST control) | 1.21 fold enrichment (6-mer frequency, TF over GST control) |  | 
GCTTAG | 1.14 fold enrichment (6-mer frequency, TF over GST control) | 1.06 fold enrichment (6-mer frequency, TF over GST control) | 1.19 fold enrichment (6-mer frequency, TF over GST control) | 1.18 fold enrichment (6-mer frequency, TF over GST control) | 1.15 fold enrichment (6-mer frequency, TF over GST control) | 1.11 fold enrichment (6-mer frequency, TF over GST control) | 1.1 fold enrichment (6-mer frequency, TF over GST control) | 1.09 fold enrichment (6-mer frequency, TF over GST control) |  | 
GCTCTG | 1.18 fold enrichment (6-mer frequency, TF over GST control) | 1.26 fold enrichment (6-mer frequency, TF over GST control) | 1.03 fold enrichment (6-mer frequency, TF over GST control) | 1.01 fold enrichment (6-mer frequency, TF over GST control) | 1.08 fold enrichment (6-mer frequency, TF over GST control) | 1.15 fold enrichment (6-mer frequency, TF over GST control) | 1.11 fold enrichment (6-mer frequency, TF over GST control) | 1.1 fold enrichment (6-mer frequency, TF over GST control) |  | 
TTCCTC | 2.26 fold enrichment (6-mer frequency, TF over GST control) | 2.09 fold enrichment (6-mer frequency, TF over GST control) | 2.1 fold enrichment (6-mer frequency, TF over GST control) | 2.21 fold enrichment (6-mer frequency, TF over GST control) | 2.12 fold enrichment (6-mer frequency, TF over GST control) | 2.32 fold enrichment (6-mer frequency, TF over GST control) |  | 2.26 fold enrichment (6-mer frequency, TF over GST control) | 4.31 fold enrichment (6-mer frequency, TF over GST control) | 2.3 fold enrichment (6-mer frequency, TF over GST control)
AGTGTT | 1.05 fold enrichment (6-mer frequency, TF over GST control) | 1.16 fold enrichment (6-mer frequency, TF over GST control) | 1.14 fold enrichment (6-mer frequency, TF over GST control) | 1.15 fold enrichment (6-mer frequency, TF over GST control) | 1.08 fold enrichment (6-mer frequency, TF over GST control) | 1.02 fold enrichment (6-mer frequency, TF over GST control) | 1.32 fold enrichment (6-mer frequency, TF over GST control) | 1.15 fold enrichment (6-mer frequency, TF over GST control) |  | 
CGATCG | 1.18 fold enrichment (6-mer frequency, TF over GST control) | 1.12 fold enrichment (6-mer frequency, TF over GST control) | 1.14 fold enrichment (6-mer frequency, TF over GST control) | 1.1 fold enrichment (6-mer frequency, TF over GST control) | 1.13 fold enrichment (6-mer frequency, TF over GST control) | 1.07 fold enrichment (6-mer frequency, TF over GST control) | 1.02 fold enrichment (6-mer frequency, TF over GST control) | 1.03 fold enrichment (6-mer frequency, TF over GST control) |  | 
